Measured values published in PubChem BioAssay AID707 (Columbia University Molecular Screening Center, 2007).
The whole screen tested about 91,000 compounds, of which about 310 (0.34%) were called active. The sample holds actives, similar compounds and a random draw of the others, so the mix is not that of the screen. A number with no mark means an inactive call. Rule as the data show it: active = inhibition above about 80%; inactive = the rest.

Target: Bifunctional epoxide hydrolase 2 (Homo sapiens) (UniProt P34913)
Sequence (P34913 whole entry, looked up): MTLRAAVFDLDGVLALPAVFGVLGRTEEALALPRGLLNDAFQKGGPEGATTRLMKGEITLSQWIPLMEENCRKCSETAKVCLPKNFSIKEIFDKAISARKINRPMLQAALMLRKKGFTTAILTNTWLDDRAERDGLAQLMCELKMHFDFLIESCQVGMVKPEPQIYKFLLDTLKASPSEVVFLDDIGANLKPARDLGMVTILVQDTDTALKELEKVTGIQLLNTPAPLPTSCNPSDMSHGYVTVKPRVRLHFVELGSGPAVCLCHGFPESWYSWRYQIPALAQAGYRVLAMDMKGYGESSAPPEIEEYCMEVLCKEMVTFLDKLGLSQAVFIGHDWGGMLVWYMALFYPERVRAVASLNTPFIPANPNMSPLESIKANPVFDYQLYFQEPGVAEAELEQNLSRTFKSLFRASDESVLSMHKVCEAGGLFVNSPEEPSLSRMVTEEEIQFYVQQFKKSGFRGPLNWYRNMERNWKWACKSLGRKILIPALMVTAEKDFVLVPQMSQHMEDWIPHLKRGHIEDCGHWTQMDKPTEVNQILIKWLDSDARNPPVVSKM
Test: sEH enzyme activity blockers – biochemical, human sEH, primary screen (AID 707)
Details: recombinant human sEH enzymatic activity assay; at 2 µM; hits give high values

With `CC(=O)c1cnc(SCCN2C(=O)c3ccccc3C2=O)nc1C` as the molecule, how does the inhibition read?
Its inhibition is 8.1%.

With `Fc1ccccc1COc1ccccc1CNCc1ccncc1` as the molecule, how does the inhibition read?
Its inhibition is 5.2%.

Which inhibition does the source give for `O=C(CNC(=O)OCc1ccccc1)Oc1cc2oc(=O)cc(-c3ccccc3)c2cc1Cl` here?
The inhibition was -5.2%.

Which inhibition does the source give for `CC(Cc1cccs1)NC(=O)NC1CCCCC1` (stereo not drawn) here?
The inhibition was 92.6% (active).

How did the inhibition turn out when `O=c1cc(N2CCN(Cc3ccccc3)CC2)c(-c2ccccc2)n[nH]1` was run?
Its inhibition is 5.8%.

How did the inhibition turn out when `Cc1cc(Nc2ccccc2)nc(N)n1` was run?
The inhibition was 3%.

Which inhibition does the source give for `CC(C)CNC(=S)NNC(=O)c1ccccc1OC(F)F` here?
The inhibition was -9.6%.

Which inhibition does the source give for `COc1ccc(Cl)cc1NC(=O)CN(C)C(=O)CNC(=O)C12CC3CC(CC(C3)C1)C2` here?
The inhibition was 15.5%.

For `N#Cc1ccsc1NC(=O)CN1CCCCC1`, which inhibition is on record?
The inhibition was -1.4%.

How did the inhibition turn out when `C/C(=N/NC(=O)c1ccc(NC(=O)c2ccc(F)cc2)cc1)c1ccccc1` was run?
Its inhibition is -3.4%.

`CCC(C)n1c(-c2cc(OC)c(OC)c(OC)c2)nc2nc3ccccc3nc21` (stereo not drawn) was tested. Which inhibition did it give?
Its inhibition is -0.7%.

How did the inhibition turn out when `O=C(Nc1ccc(-n2ccnc2P(=O)(O)c2ccccc2)cc1)c1ccccc1Br` was run?
The inhibition was -9.1%.

Which inhibition does the source give for `Cc1ccc(-c2csc(N(Cc3ccco3)C(=O)c3cccs3)n2)cc1` here?
The inhibition was -9.9%.

With `COc1cc(C2C(C(=O)OCCC#N)=C(C)NC3=C2S(=O)(=O)c2ccccc23)cc(OC)c1OC` (stereo not drawn) as the molecule, how does the inhibition read?
Its inhibition is 8.9%.

With `CC(=O)c1cccc(NC(=O)Nc2ccc(C)cc2)c1` as the molecule, how does the inhibition read?
Its inhibition is 48.2%.

How did the inhibition turn out when `CCCC(=O)NC(Nc1ccccc1OC)C(Cl)(Cl)Cl` (stereo not drawn) was run?
Its inhibition is 6.5%.

For `C=CCNC(=O)c1sc(SC)cc1-c1ccc(Cl)cc1`, which inhibition is on record?
The inhibition was -13.7%.

With `N#Cc1ccc(-c2ccc(Cl)cc2)nc1Oc1ccc(F)cc1` as the molecule, how does the inhibition read?
Its inhibition is 7.8%.

With `Cc1ccccc1OCc1nnc(SCC(=O)N2c3ccccc3Sc3ccc(Cl)cc32)o1` as the molecule, how does the inhibition read?
The inhibition was -2.3%.

With `CCCCn1c(=S)[nH]c2cc(S(=O)(=O)N3CCCCC3)ccc21` as the molecule, how does the inhibition read?
Its inhibition is 6.5%.

For `Cc1cccc(NC(=O)c2ccc(OCC(=O)NCc3ccccc3)cc2)c1C`, which inhibition is on record?
The inhibition was 3.8%.

With `CNC(=S)NNC(=O)c1sccc1OCc1ccccc1` as the molecule, how does the inhibition read?
Its inhibition is -3.9%.

How did the inhibition turn out when `Cc1cc2cc3c(N)[nH]nc3nc2cc1C` was run?
Its inhibition is 4.3%.

For `CCC(=O)Nc1ccc(C(=O)Nc2cc(C)on2)cc1`, which inhibition is on record?
The inhibition was -8.6%.

`Cc1ccccc1C(=O)N1CCC(C(=O)Nc2ccc(S(=O)(=O)N(C)C(C)C)cc2)CC1` was tested. Which inhibition did it give?
The inhibition was 83.8% (active).

`CN(C)/C(CN1CCCCC1)=C1\N=C(c2ccccc2)OC1=O` was tested. Which inhibition did it give?
The inhibition was 6.9%.

`CC(=O)c1cn(CCCCCCCCCCn2cc(C(C)=O)c(=O)[nH]c2=O)c(=O)[nH]c1=O` was tested. Which inhibition did it give?
The inhibition was -2%.

Which inhibition does the source give for `COc1ccc(SCc2noc(C(=O)NCC3CCCO3)c2C(=O)O)cc1` (stereo not drawn) here?
The inhibition was 1.5%.

How did the inhibition turn out when `CS(=O)(=O)N1CCN(c2ccc(C(=O)NC3C4CC5CC(C4)CC3C5)cc2[N+](=O)[O-])CC1` (stereo not drawn) was run?
Its inhibition is -10.1%.

For `COc1ccc(C(=O)NC(=S)Nc2ccccc2N2CCN(S(C)(=O)=O)CC2)cc1OC`, which inhibition is on record?
Its inhibition is 12.4%.

For `CCOC(=O)N1CCN(c2c(NCCCN3CCCC(C)C3)c(=O)c2=O)CC1` (stereo not drawn), which inhibition is on record?
The inhibition was -4.6%.

`Cc1ccccc1OC/C(O)=C(\C#N)c1nc2ccccc2[nH]1` was tested. Which inhibition did it give?
Its inhibition is -13.4%.

`Cc1cc(OC(=O)c2c(Cl)cccc2Cl)nc(C)n1` was tested. Which inhibition did it give?
Its inhibition is -21.2%.

For `O=C1CSC(c2ccccc2)N1c1nc(-c2ccc(Cl)cc2Cl)cs1` (stereo not drawn), which inhibition is on record?
Its inhibition is 10.5%.

`CC(C)C(NS(=O)(=O)c1cccs1)C(=O)Nc1nc(C(C)(C)C)cs1` (stereo not drawn) was tested. Which inhibition did it give?
Its inhibition is 3.1%.

With `COC(=O)C(NC(=O)c1ccc(OC)cc1)(Nc1ncc(S(=O)(=O)c2ccc([N+](=O)[O-])cc2)s1)C(F)(F)F` (stereo not drawn) as the molecule, how does the inhibition read?
Its inhibition is -1.7%.

Which inhibition does the source give for `CC1(C)CC(=O)C(C=NCCN2CCN(C(=S)Nc3cccc(Cl)c3)CC2)=C(O)C1` here?
Its inhibition is 13.9%.

Which inhibition does the source give for `O=C(CN1CCN(S(=O)(=O)c2ccc(Cl)s2)CC1)NCc1ccc(Cl)cc1` here?
The inhibition was -1.1%.

Which inhibition does the source give for `COc1cnc(SCc2ccc(Cl)c(Cl)c2)nc1Cl` here?
The inhibition was -5.2%.

`CCN(CC)CCNc1ccc(Cl)cc1[N+](=O)[O-]` was tested. Which inhibition did it give?
Its inhibition is 6.5%.

Which inhibition does the source give for `COc1ccccc1CSc1nc2ccccc2[nH]1` here?
Its inhibition is -2.6%.

Which inhibition does the source give for `O=C(NNS(=O)(=O)c1ccc(Cl)cc1)C1CCN(Cc2ccccc2)CC1` here?
Its inhibition is -4%.

With `COc1ccc(NC(=O)Nc2ccc3nsnc3c2)cc1` as the molecule, how does the inhibition read?
Its inhibition is 75.6%.

`O=C(c1ccccc1)C(Cn1cncn1)C(Sc1ccccc1)c1ccccc1` (stereo not drawn) was tested. Which inhibition did it give?
The inhibition was -1.8%.

`N#C/C(=C(/O)Cc1cccc2ccccc12)c1nc2ccccc2s1` was tested. Which inhibition did it give?
Its inhibition is -15.9%.

Which inhibition does the source give for `ONC(=Nc1ccc(Cl)cc1)c1ccccc1Cl` here?
The inhibition was -9.2%.

How did the inhibition turn out when `COc1cccc(/C=N/NC(=O)C(=O)N2CCCC2)c1` was run?
Its inhibition is -4.3%.

With `COc1cccc(-c2nnc(SCCOc3ccc4c(C)cc(=O)oc4c3)o2)c1` as the molecule, how does the inhibition read?
Its inhibition is 12.2%.

How did the inhibition turn out when `CCOC(=O)COc1cc(OCC(=O)OCC)c2c(=O)cc(-c3ccccc3)oc2c1` was run?
The inhibition was -14.8%.

Which inhibition does the source give for `O=C(/C=C/c1ccc(Cl)cc1Cl)NCc1ccco1` here?
Its inhibition is 19.3%.

With `Nc1nc(Br)c2ccccc2c1-c1ccc(F)cc1` as the molecule, how does the inhibition read?
Its inhibition is 4.8%.

Which inhibition does the source give for `N#C/C(=C/c1ccc(Cl)cc1)NC(=O)c1ccccc1` here?
The inhibition was 3.7%.

Which inhibition does the source give for `Cc1onc(-c2c(Cl)cccc2Cl)c1C(=O)c1c[nH]c(C(=O)NC2CC2)c1` here?
The inhibition was 2%.

With `CCNC(=S)Nc1cccc(Cl)c1C` as the molecule, how does the inhibition read?
Its inhibition is -0.5%.

`COc1ccc(CCNC(=O)c2ccc3c(c2)NC(=O)C(N2CCOCC2)S3)cc1OC` (stereo not drawn) was tested. Which inhibition did it give?
Its inhibition is 100% (active).

With `O=C(Cc1cccc2ccccc12)Nc1ccc2oc(-c3ccccc3)nc2c1` as the molecule, how does the inhibition read?
Its inhibition is 50%.

With `CS(=O)(=O)N(CC(=O)Nc1ccc(F)cc1F)c1cccc([N+](=O)[O-])c1` as the molecule, how does the inhibition read?
The inhibition was 1.3%.

`CN(C(=O)CSc1nc(C2CC2)nc2ccccc12)c1nc(-c2ccccc2)cs1` was tested. Which inhibition did it give?
The inhibition was 4.4%.

How did the inhibition turn out when `NC(=O)C1(N2CCCCC2)CCN(C(=S)Nc2ccc(Cl)cc2)CC1` was run?
Its inhibition is 0.6%.

Which inhibition does the source give for `C=CCNc1cnn(-c2ccc(C)cc2)c(=O)c1Cl` here?
Its inhibition is 1.9%.

How did the inhibition turn out when `Cc1ccc(NC(=S)Nc2ncccc2C)c(C)c1` was run?
The inhibition was 6.9%.

With `COc1ccc(-c2cc(C(=O)n3cnc4ccccc43)c3ccccc3n2)cc1` as the molecule, how does the inhibition read?
The inhibition was -13.6%.

For `COc1ccccc1NC(=O)[C@H](COCc1ccccc1)NC(=O)OC(C)(C)C`, which inhibition is on record?
Its inhibition is -8.8%.

Which inhibition does the source give for `O=C(CNC(=O)Cc1ccccc1)NCC(=O)OCC(=O)c1ccccc1Cl` here?
Its inhibition is -0.5%.

`O=C(Cn1cncn1)N/N=C/c1c2ccccc2cc2ccccc12` was tested. Which inhibition did it give?
Its inhibition is 2%.

`Cc1noc(C)c1S(=O)(=O)N(CC(=O)NCc1ccc(Cl)cc1)c1ccc2c(c1)OCO2` was tested. Which inhibition did it give?
Its inhibition is 14.5%.

How did the inhibition turn out when `Cc1nc(Cl)c2oc3ccccc3c2n1` was run?
The inhibition was 0.8%.

For `C/C(=N\NS(=O)(=O)c1cccc([N+](=O)[O-])c1)c1cc2ccccc2o1`, which inhibition is on record?
Its inhibition is 7.3%.

With `Cc1cc([N+](=O)[O-])c(N2CCC[C@@H]2C(=O)O)c([N+](=O)[O-])c1` as the molecule, how does the inhibition read?
The inhibition was 3.1%.

How did the inhibition turn out when `Cc1ccc(/C=N/NC(=O)C(NC(=O)c2ccccc2)c2n[nH]c(=O)c3ccccc23)cc1` (stereo not drawn) was run?
Its inhibition is -0.8%.

Which inhibition does the source give for `CCOc1ccc(C(CCc2ccccc2)NC(=O)c2ccc(OC)c(OC)c2)cc1OCC` (stereo not drawn) here?
Its inhibition is -23.6%.

How did the inhibition turn out when `CCCCNC(=O)CSc1nc2ccc(NC(=O)CSc3nnc(COc4ccccc4C)n3C)cc2s1` was run?
The inhibition was 88.5% (active).

`C=CCNc1nc(N)c(C(=C(C#N)C#N)c2ccccc2)s1` was tested. Which inhibition did it give?
Its inhibition is 4.9%.

With `Cc1cc2c(c(=O)n1C)C(C(C)C)C(C#N)=C(N)O2` (stereo not drawn) as the molecule, how does the inhibition read?
The inhibition was -3.6%.

How did the inhibition turn out when `CC(C)C(OC(=O)c1cccs1)C(=O)NC1CCCCC1` (stereo not drawn) was run?
Its inhibition is -8.3%.

`O=C1CCN(C(=O)Nc2ccccc2)N1` was tested. Which inhibition did it give?
The inhibition was 2.7%.

How did the inhibition turn out when `O=C(CCc1ccc(S(=O)(=O)N2CCOCC2)cc1)Nc1ccc2ccccc2c1` was run?
The inhibition was 21.6%.

How did the inhibition turn out when `CC(=O)Nc1cccc(/C(C)=N/NC(=O)c2ccccc2Cl)c1` was run?
The inhibition was 7.7%.

`O=C(ON=C1CCN(S(=O)(=O)c2ccccc2)CC1)c1ccc(Cl)cc1` was tested. Which inhibition did it give?
Its inhibition is 2.3%.

With `O=C(NNC(=O)c1cccnc1)Nc1ccccc1` as the molecule, how does the inhibition read?
The inhibition was -21.5%.

Which inhibition does the source give for `Cc1cccc(N(C(=O)Cc2cccs2)C(C(=O)NC2CCCC2)c2ccsc2)c1` (stereo not drawn) here?
Its inhibition is 1.9%.

With `CC(=O)Nc1ccccc1C(=O)C(=O)Nc1ccc(F)cc1` as the molecule, how does the inhibition read?
The inhibition was -20.5%.

With `Cc1cccc(NC(=S)Nc2ccc(Br)cc2)c1` as the molecule, how does the inhibition read?
The inhibition was 17.8%.

How did the inhibition turn out when `O=C(Cc1ccc2c(c1)CCCC2)Nc1ccccc1Cl` was run?
The inhibition was 7.7%.

For `O=C(/C=C/c1ccccc1)N/C(=C/c1ccccc1)C(=O)Nc1ccccc1O`, which inhibition is on record?
The inhibition was 2.8%.

Which inhibition does the source give for `Cc1ccccc1CSCCNC(=O)c1ccc(Cl)c(S(=O)(=O)N2CCOCC2)c1` here?
Its inhibition is 83.4% (active).

For `CC1CCCCN1CC(=O)NCc1ccc2c(c1)OCO2` (stereo not drawn), which inhibition is on record?
Its inhibition is 3.9%.

With `COc1ccc2c(c1)SC(C)CC2=O` (stereo not drawn) as the molecule, how does the inhibition read?
Its inhibition is -11.8%.

For `Cc1cccc(-n2cnc(C(=O)Nc3cccnc3)c2)n1`, which inhibition is on record?
Its inhibition is -6.9%.

How did the inhibition turn out when `COc1ccc(C(=O)Nc2ccccc2C(=O)N/N=C/c2ccccc2OC)cc1` was run?
Its inhibition is 4.7%.

Which inhibition does the source give for `CCOc1cccc(SCc2noc(C(=O)NC(C)C)c2C(=O)O)c1` here?
The inhibition was -1.8%.

For `O=C(NCCCN1CCCCC1)c1ccc2c(c1)NC(=O)C(N1CCOCC1)S2` (stereo not drawn), which inhibition is on record?
Its inhibition is 10%.

For `COc1cc(OC)c(/C=N/NC(=O)c2ccc([N+](=O)[O-])cc2)cc1Br`, which inhibition is on record?
The inhibition was 35.2%.
